Among the data in PubChem BioAssay (NCATS) are Potency, max response and outcome values, retold here.

One assay relates to ICS. The experiment in a line: qHTS profiling for inhibitors of Plasmodium falciparum proliferation (AID 504749).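 Also: 0% = DMSO vehicle and full inhibition = artemisinin control.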 As to conditions: P. falciparum in erythrocytes, SYBR Green DNA, 72 h; series mostly up to 28.7 µM. In a few lines: (§1)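 Infected RBCs, 0.3% parasitemia/2.5% Hct final; cpd 72 h, 37 C, 5% CO2; lysis buffer with saponin/triton/SYBR Green I, o/n RT dark; FI 485/535; norm. to artemisinin (0.29 uM) and DMSO.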

The subject of a further assay is JCK. The description is as above. As to conditions: P. falciparum in erythrocytes, SYBR Green DNA, 72 h; series mostly up to 28.7 µM. In a few lines:
as §1

Another assay relates to N140. The description is as above. As to conditions: P. falciparum in erythrocytes, SYBR Green DNA, 72 h; series mostly up to 28.7 µM. In a few lines:
as §1

A further assay concerns P93_24. The assay is described as above. As to conditions: P. falciparum in erythrocytes, SYBR Green DNA, 72 h; series mostly up to 28.7 µM. In a few lines: as §1
Another assay concerns P94_40. Described as above. As to conditions: P. falciparum in erythrocytes, SYBR Green DNA, 72 h; series mostly up to 28.7 µM. In outline: as §1
The subject of a further assay is PAD. The assay is described as above. As to conditions: P. falciparum in erythrocytes, SYBR Green DNA, 72 h; series mostly up to 28.7 µM. In outline: as §1
The subject of the next assay is PC15. The assay is described as above. As to conditions: P. falciparum in erythrocytes, SYBR Green DNA, 72 h; series mostly up to 28.7 µM. In a few lines:
as §1

In another assay the test system is PC26. The assay is described as above. As to conditions: P. falciparum in erythrocytes, SYBR Green DNA, 72 h; series mostly up to 28.7 µM. In outline: as §1
The next assay relates to PC49. The description is as above. As to conditions: P. falciparum in erythrocytes, SYBR Green DNA, 72 h; series mostly up to 28.7 µM. In outline: as §1
The subject of another assay is SC27B. The description is as above. As to conditions: P. falciparum in erythrocytes, SYBR Green DNA, 72 h; series mostly up to 28.7 µM. In outline: as §1
The next assay has as its system TAB109. The description is as above. As to conditions: P. falciparum in erythrocytes, SYBR Green DNA, 72 h; series mostly up to 28.7 µM. In a few lines:
as §1

The subject of the next assay is TAB113. The description is as above. As to conditions: P. falciparum in erythrocytes, SYBR Green DNA, 72 h; series mostly up to 28.7 µM. In a few lines: as §1
The subject of the next assay is TAB165. The assay is described as above. As to conditions: P. falciparum in erythrocytes, SYBR Green DNA, 72 h; series mostly up to 28.7 µM. In a few lines:
as §1

In a further assay the test system is W2. Described as above. As to conditions: P. falciparum in erythrocytes, SYBR Green DNA, 72 h; series mostly up to 28.7 µM. In a few lines: as §1
Assay [1] concerns CRL-7250. The experiment in a line: Cytotoxic Profiling of Annotated Libraries Using Quantitative High-Throughput Screening (AID 1296008). Also: potency is read from the fitted curve at half-maximal effect. As to max response: % is scaled to controls: 0 for no effect and ±100 for the full control effect. As to conditions: Five cell lines viability, CellTiter-Glo ATP luminescence, 48-72 h; max response: hits give low values. In outline: (§2)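 Cytotoxicity was measured as CellTiter-Glo ATP luminescence, read after 10 min at room temperature. Compound treatment of the cells lasted 48 or 72 hr at 37 degrees Celsius in a qHTS format.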

Another assay relates to HEK293. The assay is described as above. As to conditions: Five cell lines viability, CellTiter-Glo ATP luminescence, 48-72 h; max response: hits give low values. In outline:
as §2

For another assay, the system named is HaCat. Described as above. As to conditions: Five cell lines viability, CellTiter-Glo ATP luminescence, 48-72 h; max response: hits give low values. In outline: as §2
The next assay concerns KB-3-1. The assay is described as above. As to conditions: Five cell lines viability, CellTiter-Glo ATP luminescence, 48-72 h; max response: hits give low values. In a few lines:
as §2

The next assay concerns NIH3T3. Described as above. As to conditions: Five cell lines viability, CellTiter-Glo ATP luminescence, 48-72 h; max response: hits give low values. In outline: as §2
In assay [2] the test system is CRL-7250. Put plainly: qHTS assay to identify novel small-molecules to repurpose for Merkel cell carcinoma treatment (AID 1296009). As to conditions: MCC and control cell lines, CellTiter-Glo viability, 72 h; series mostly up to 44.8 µM. In outline: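 72 hr, 37 degree celsius; NPC 8-pt / MIPE 11-pt dose response; compound pinned in DMSO; CellTiter-Glo, 10 min RT, luminescence; normalized to no-cell and DMSO controls.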

The structures appear in SMILES notation. Values joined by “and” are separate entries in the source; they are usually repeats but may differ in a detail not shown here. Equal values may be shown once. Inconclusive results are not listed. Values without a mark were called inactive. Active and inactive are the calls of the source. Calls follow the shape of the dose curve; as a rule, active = well fitted inhibition curve with a large enough effect; inconclusive = small, poorly fitted or top-dose-only effect; inactive = flat fitted curve, though single readings scatter.
Also: nearly all actives have a fitted effect of over 60% in size.

For `O=C(NC(O)C(Cl)(Cl)Cl)NC(O)C(Cl)(Cl)Cl` (stereo not given), the Potency result with ICS, in the assay on JCK, in the assay with N140, with P93_24, with P94_40 and in the assay with PAD was “inactive” throughout. Further, the Potency result in the assay with PC15, in the assay with PC26, in the assay with PC49, in the assay on SC27B, in the assay on TAB109 and in the assay on TAB113 was “inactive” in each case. Moreover, the Potency entry with TAB165 and with W2 was “inactive” throughout. Also, the max response in the assay with CRL-7250 [1] is 1.53%; in the assay with HEK293 it was 0.365%; with KB-3-1, 2.53%. In addition, the outcome in the assay on HaCat and in the assay on NIH3T3 was inactive.
For the compound `CCCC1CCCCN1` (stereo not given), the Potency entry with ICS, with JCK, in the assay with N140, in the assay on P93_24, in the assay with P94_40 and with PAD was “inactive” in each case. The Potency entry with PC15, with PC26, with PC49, with SC27B, in the assay on TAB109 and with TAB113 was “inactive” in each case. Besides, the Potency result in the assay with TAB165 and with W2 was “inactive” each time. Besides, the figures for the max response with CRL-7250 [1], in the assay with HEK293 and with KB-3-1 were -4.9%, -7.03% and -0.9%, respectively. Moreover, the compound was called inactive with HaCat and with NIH3T3.
On to `CCCN1CCC[C@@H]2Cc3nc(N)ncc3C[C@H]21`, for which the outcome with CRL-7250 [1], in the assay on HaCat and in the assay with CRL-7250 [2] was inactive. The max response in the assay with HEK293 was -17.9%; in the assay with KB-3-1, 14.3%; in the assay with NIH3T3 it was -7.61%.
As for `NCC(O)c1ccc(O)cc1` (stereo not given), the Potency entry in the assay on ICS, with JCK, in the assay on N140, in the assay with P93_24, with P94_40 and with PAD was “inactive” each time. The Potency result in the assay with PC15, in the assay on PC26, in the assay on PC49, in the assay on SC27B, in the assay with TAB109 and in the assay on TAB113 was “inactive” each time. Also, the Potency entry with TAB165 was “inactive”. Moreover, the max response is 4.85% in the assay on CRL-7250 [1]; 4.81% with HEK293; -2.74% with HaCat; -4.37% with KB-3-1; -5.72% in the assay with NIH3T3.
For `Cn1cc(C2=C(c3cn(C4CCN(Cc5ccccn5)CC4)c4ccccc34)C(=O)NC2=O)c2ccccc21`, the max response with CRL-7250 [1] is -3.19% and -9.47%; in the assay on HEK293 it was -3.71% and -0.888%; in the assay on HaCat it was -7.11%; in the assay with KB-3-1, 7.73% and 20.1%. The compound was called inactive in the assay on NIH3T3.
For the compound `CN(C)CCc1ccc(O)cc1`, the Potency entry in the assay with ICS, with JCK, in the assay on N140, with P93_24, in the assay on P94_40 and in the assay with PAD was “inactive” in each case. In addition, the Potency result in the assay with PC15, in the assay with PC26, in the assay on PC49, with SC27B, with TAB109 and in the assay with TAB113 was “inactive” each time. For the same compound, the Potency entry in the assay on TAB165 and in the assay on W2 was “inactive” throughout. The max response in the assay on CRL-7250 [1] was -1.07% and -0.797%; in the assay with HEK293, 4.35%; with HaCat, 3.93%; with KB-3-1, -1.4% and 4.63%; in the assay with NIH3T3, -1.51% and -2.46%. The result in the assay on HEK293 and with HaCat was inactive.
For `NP(N)(=O)NC(=O)c1ccc(F)cc1`, the Potency entry in the assay on ICS, with JCK, in the assay on N140, in the assay with P93_24, in the assay with P94_40 and in the assay on PAD was “inactive” throughout. The Potency entry with PC15, with PC26, with PC49, with SC27B, with TAB109 and with TAB113 was “inactive” each time. Besides, the Potency result in the assay with TAB165 and in the assay on W2 was “inactive” throughout. Besides, the compound was classed as inactive with CRL-7250 [1], in the assay with HEK293, with HaCat and with CRL-7250 [2]. For the same compound, the max response in the assay with KB-3-1 is -13.3%; in the assay with NIH3T3, 4.85%.
`CCC(C(N)=O)N1CCCC1=O` (stereo not given): the Potency entry with ICS, with JCK, in the assay with N140, with P93_24, with P94_40 and in the assay with PAD was “inactive” in each case. Moreover, the Potency entry in the assay with PC15, in the assay on PC26, in the assay on PC49, in the assay with SC27B, in the assay on TAB109 and with TAB113 was “inactive” in each case. The Potency entry in the assay on TAB165 is “inactive”. Besides, the figures for the max response in the assay with CRL-7250 [1], with HEK293 and in the assay with KB-3-1 were -0.833%, -1.93% and -5.57%, respectively. Also, the call in the assay on HaCat and in the assay with NIH3T3 was inactive.
As to `O=C1CC[C@@]2(O)[C@H]3Cc4ccc(O)c5c4[C@@]2(CCN3CC2CC2)[C@H]1O5`, the max response with CRL-7250 [1] was -7.93%; with HEK293, -3.14% and -3.82%; in the assay with KB-3-1, 6.29%; with NIH3T3, -0.716%. For the same compound, the outcome in the assay on CRL-7250 [1], with HaCat, in the assay on KB-3-1, with NIH3T3 and with CRL-7250 [2] was inactive.
In the case of `CCN(CC)C(=O)N[C@@H]1C=C2c3cccc4[nH]cc(c34)C[C@@H]2N(C)C1`, the outcome in the assay with CRL-7250 [1], with NIH3T3 and with CRL-7250 [2] was inactive. The max response in the assay with HEK293 is -11.8%; in the assay on HaCat, -0.0252%; in the assay with KB-3-1, -10.6%.
With `COC[C@H]1OC(=O)c2coc3c2[C@@]1(C)C1=C(C3=O)C2CCC(=O)[C@@]2(C)C[C@H]1OC(C)=O` (stereo not given in full), the max response with CRL-7250 [1] was -6.6%; in the assay on HEK293, -95.7% and 0.842%; with HaCat, -21.4%; with KB-3-1 it was -5.47%. Further, the result in the assay on HaCat and in the assay on KB-3-1 was inactive.
With `CC[N+]1(C)CCCC(OC(=O)C(O)(c2ccccc2)c2ccccc2)C1` (stereo not given), the Potency result with ICS, in the assay on JCK, with N140, with P93_24, in the assay with P94_40 and with PAD was “inactive” each time. Further, the Potency entry in the assay with PC15, with PC26, in the assay with PC49, in the assay on SC27B, with TAB109 and in the assay with TAB113 was “inactive” in each case. Also, the Potency entry with TAB165 and in the assay with W2 was “inactive” each time. Further, the max response in the assay on CRL-7250 [1] was 2.5%; in the assay on HEK293, -9.88%; with HaCat, 1.89%; in the assay on KB-3-1, 3.82%. Besides, the compound was called inactive with NIH3T3.
Turning to `Cc1cc(SCc2sc(-c3ccc(C(F)(F)F)c(F)c3)nc2C)ccc1OCC(=O)O`, the compound was classed as inactive in the assay with CRL-7250 [1], with HEK293, in the assay on HaCat, in the assay on KB-3-1, in the assay on NIH3T3 and in the assay with CRL-7250 [2]. In addition, the max response was -0.859% with HEK293, -0.392% with KB-3-1 and 3.63% in the assay on NIH3T3.
With `C[C@H]1O[C@@H](O[C@H]2[C@@H](O)C[C@H](O[C@H]3[C@@H](O)C[C@H](O[C@H]4CC[C@@]5(C)[C@H](CC[C@@H]6[C@@H]5CC[C@]5(C)[C@@H](C7=CC(=O)OC7)CC[C@]65O)C4)O[C@@H]3C)O[C@@H]2C)C[C@H](O)[C@@H]1O`, the Potency with CRL-7250 [1] is 33.5 nM (active) and 48.5 nM (active); in the assay with HEK293, 53.1 nM (active) and 61.1 nM (active); with HaCat it was 266 nM (active); with KB-3-1, 73.1 nM (active) and 137 nM (active). Moreover, in the assay on NIH3T3, the max response is -6.15%.
